Pf growth 96h: inhibits malaria parasite growth, 96 h. AID 504834. P. falciparum luciferase reporter growth, 96 h. hit rate 6.9% among 320,000. Potency, µM (top dose mostly 28.7 µM), for inactives: top-dose activity change, negative = inhibition, most hits filed as inhibitors; also: potency is read from the fitted curve at half-maximal effect; % is scaled to controls: 0 for no effect and ±100 for the full control effect
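Erythrocytes infected with luciferase-expressing P. falciparum were dispensed at 2% hematocrit and 0.05% parasitemia (final), then incubated with compounds 96 hours at 37 C in 5% CO2. Luminescence after detection reagent addition reported growth.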
Pf growth 48h: P. falciparum growth inhibition at 48 hours (one generation) | P. falciparum luciferase growth in erythrocytes, 48 h | Potency, µM (doses to about 28.7 µM), for inactives: top-dose activity change, negative = inhibition, hits mostly inhibitors | hit rate 5.9% among 310,000 | AID 504832; also: potency is read from the fitted curve at half-maximal effect; % is scaled to controls: 0 for no effect and ±100 for the full control effect
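Firefly luciferase activity from engineered P. falciparum reports growth; inhibitors lower the luminescent signal. Cultures contained 2% hematocrit erythrocytes at 0.1% final parasitemia.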
Cycloheximide cs: counter-screen hit for Shiga toxin inhibitors, cycloheximide | cell reporter, cycloheximide protein synthesis inhibition counterscreen | max response, % | hit rate 12% among 300,000 | AID 2314; in the data active = max response mostly above about 13%, no sharp cut-off; inactive = mostly below about 14%; also: read at 38.3 µM for the half of the compounds with a filed dose; 0% is about no effect
HCMV inh: inhibitors of human cytomegalovirus; HFF cells, HCMV-luciferase reporter, 72 h; active compounds read low; activity change, negative = inhibition, % at 57.5 µM; hit rate 4.5% among 410,000; AID 1259415; in the data active = activity change below about -60%; inconclusive = no clear call, values can overlap the other calls; inactive = above about -39%; also: % is scaled to controls: 0 for no effect and ±100 for the full control effect
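After 16 h attachment at 37C, HFF cells received test compound and HCMV-luciferase (1 PFU/cell); reporter luminescence read 72 h later, data normalized against buffer-only and known inhibitor Salinomycin.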
Shiga toxin inh: blocks Shiga toxin action in Vero cells; inhibition, % at 38.7 µM; Vero cells, Shiga toxin protein synthesis inhibition reporter; hit rate 9.2% among 290,000; in the data active = inhibition mostly above about 28%, no sharp cut-off; inactive = mostly below about 43%; also: 0% is about no effect
Active calls of the source: *; ? = inconclusive; . = not tested or not shown; + = active, no number; [ ] = another dose, or the depositor's remark. Most compounds without a hit are left out; they make up all but 20% or so of the library. Unless noted, calls follow the shape of the dose curve; as a rule, active = well fitted inhibition curve with a large enough effect; inconclusive = small, poorly fitted or top-dose-only effect, or another doubt; inactive = no such curve, though single readings can be large or run the other way.

SMILES	Pf growth 96h	Pf growth 48h	Cycloheximide cs	HCMV inh	Shiga toxin inh
C#CCN1CC(COCCCC)Oc2cccc(Oc3ccc(C(C)(C)C)c(C)c3)c2S1(=O)=O (centres undefined)	.	.	.	-22.0	.
Cc1cc(C(=O)NCc2ccccc2Cl)c2c(C)nn(-c3ccccc3)c2n1	.	.	.	-2.9	.
COc1ccc(CNC(=O)Cn2c(=O)n3nc(-c4cccc(F)c4)nc3c3ccccc32)cc1OC	.	.	.	35.7	.
O=C(NCCN1CCOCC1)c1csc2c1CCCCC2	8.7%	2.7%	9.9	14.6	17.9
COC(=O)c1ccc(OCC2c3cc(OC)c(OC)cc3CCN2C(=O)c2ccc(F)cc2)cc1 (centres undefined)	.	.	.	17.3	.
CCOc1ccc(-c2c(=O)n(OCc3ccc([N+](=O)[O-])cc3)c3ccccc3[n+]2[O-])c(OCC)c1	.	.	.	0.0	.
CCC(CC)C(=O)Nc1nnc(SCc2cc(=O)n3cccc(C)c3n2)s1	.	.	.	48.6	.
Cn1c(=O)[nH]c(=O)c2c1nc(N1CCN(c3cccc(Cl)c3)CC1)n2CCCc1ccccc1	-22.0%	15.1%	0.8	.	-10.2
COc1ccc(-c2cc(C(F)(F)F)nc(N3CCN(C)CC3)n2)cc1OC	5.22µM*	?	-3.3	13.8	12.1
CC(C)n1c(CN(C)c2ccccc2)nc2ccccc21	-8.5%	?	7.0	-36.9	-3.9
NC(=O)c1ccsc1NC(=O)c1cc(=O)c2ccccc2o1	67.9%	230.5%	43.7*	24.8	38.3
CN(C(=O)c1ccc2ccccc2c1)c1ccccn1	40.9%	27.2%	30.1*	9.2	47.6
COCCN(C(=O)CSc1nnc(-c2ccccc2C)n1C)c1c(N)n(Cc2ccccc2)c(=O)[nH]c1=O	-0.2%	-19.2%	11.0	?	6.2
Cn1c(=O)c2c(nc(NCc3ccccc3)n2C)n(C)c1=O	.	-6.6%	-2.0	50.5	-20.8
Cc1ccccc1-c1nc(C(=O)NCC2CCCO2)cc2c1[nH]c1ccccc12 (centres undefined)	11.7µM*	?	-2.2	-23.0	-1.7
C[n+]1cc(C(=O)N2CCCCC2)ccc1/C=C/c1c[nH]c2ccccc12	0.415µM*	?	9.0	36.6	7.2
COC(=O)c1nnn(-c2nonc2N)c1CSc1nc2ccccc2s1	-5.5%	11.2%	21.0*	17.3	27.3
COc1ccc2c(c1)C(=O)/C(=C/C=C/c1ccccc1)CC2	2.33µM*	?	20.6*	-38.5	+
CC(=O)Nc1ccc(C(=O)NNC(=O)C2C3CCCCC32)cc1 (centres undefined)	?	-12.1%	-1.5	4.7	-11.5
CC1(C(=O)NS(=O)(=O)c2cccs2)CCN1C(=O)C1(c2ccc(Cl)cc2)CCC1 (centres undefined)	.	.	.	8.4	.
COc1ccc(-c2cc(C(F)(F)F)nc(NCc3cccs3)n2)cc1	?	?	-5.9	19.6	-14.9
N=c1c2c(ncn1CCN1CCOCC1)Oc1cc(O)ccc1C2c1ccccc1 (centres undefined)	?	?	-2.9	0.0	2.1
CCc1c(C)sc2nc(C(C)C)nc(SCC(=O)N3CCc4ccccc4C3)c12	13.1µM*	11.7µM*	-2.4	-90.3*	11.8
CCC(C)(C)c1nnc(NC(=O)CCC2CCCCC2)s1	.	.	.	9.8	.
CCOC(=O)N1CCN(C(=O)Nc2cccc(Cl)c2)CC1	11.7µM*	.	-1.1	-25.7	-6.9
SMILES	Pf growth 96h	Pf growth 48h	Cycloheximide cs	HCMV inh	Shiga toxin inh
O=C(c1cc(S(=O)(=O)N2CCCCC2)ccc1N1CCOCC1)N1CCN(Cc2ccccc2)CC1	-17.2%	?	-2.4	-7.0	-22.3
Cc1ccc(OCCCCN2CCCCC2)cc1	-21.2%	50.4%	1.0	14.3	-0.6
CCOc1ccc(NC(=O)c2ccc(N3CC4CC(C3)c3cccc(=O)n3C4)c(N)c2)cc1 (centres undefined)	?	-13.1%	2.5	?	-2.2
CCC(NC(=O)COC(=O)C1CC2CCCC(C1)C2=O)c1ccc(Br)cc1 (centres undefined)	16.5%	0.0%	.	-21.9	.
Cc1cc(C)n2nc(C(=O)N/N=C/c3c4ccccc4cc4ccccc34)nc2n1	11.7µM*	-9.1%	-0.6	-75.9*	5.6
COC(=O)c1ccc(/C=C2/SC(=S)N(CCCC(=O)Nc3ccccn3)C2=O)cc1	33.6%	?	-7.9	-84.7*	-8.8
CCC/C=C(\CCC)C(NS(=O)(=O)c1ccc(C(F)(F)F)cc1)c1ccccc1 (centres undefined)	7.38µM*	9.28µM*	8.2	.	10.8
O=C(Cn1c2ccc(F)cc2c2nc3n(c(=O)c21)CCS3)NCC1CCCO1 (centres undefined)	20.9%	8.0%	8.8	-1.8	-8.1
CCC(=O)c1ccc(OCC(O)Cn2cnc3ccccc32)cc1 (centres undefined)	1.85µM*	-34.7%	1.4	53.3	31.1
Cc1ccc(NC(=O)c2ccc(NCCCN3CCOCC3)c([N+](=O)[O-])c2)cc1Cl	78.6%	2.33µM*	1.3	?	8.0
COc1ccc2c(c1)CCc1c(C(=O)N3CCOCC3)noc1-2	.	126.7%	31.1*	87.4	74.0*
CCC(=O)Nc1cccc(-c2cn3ccsc3n2)c1	.	111.7%	17.2	-24.3	42.9
COc1ccc(C(=O)OCc2ccccc2F)cc1S(=O)(=O)N1CCCC1	13.1µM*	9.28µM*	.	-97.4*	.
COc1cccc(-c2nnc(NC(=O)c3cccc(F)c3)o2)c1	?	?	-2.4	-22.9	-4.8
COc1cc(CC(=O)Nc2cccc(SC)c2)cc(OC)c1OC	?	-23.6%	1.5	-14.5	22.8
CCC(C)(C)n1nnnc1C(c1cccnc1)N1CCN(c2cccc(C(F)(F)F)c2)CC1 (centres undefined)	-0.1%	9.28µM*	-3.0	30.3	-15.9
O=C(Nc1ccc2c(c1)N(S(=O)(=O)c1cccs1)CCC2)c1c(F)cccc1F	?	?	.	-35.6	.
CC(C)C1N=C2c3ccccc3N=C(SCC(=O)NCc3ccc(F)cc3)N2C1=O (centres undefined)	.	.	.	-8.6	.
O=C1CSC(=S)N1N=C1CCCCCC1	-25.0%	-9.0%	14.0*	-5.6	17.3
O=C(CSc1nnc(-c2ccccc2Br)o1)N1CCc2ccccc2C1	3.29µM*	8.1%	-5.1	-11.5	-11.1
Cc1ccc(NC(=O)Cn2nnc(C(=O)NCc3cccs3)c2N)cc1Cl	9.28µM*	37.3%	11.4	0.8	38.0
Cc1ccc(NC(=O)N2CCc3ccccc3C2)cc1C	?	96.9%	77.8*	203.7	151.6*
O=C(NCC(c1ccco1)S(=O)(=O)c1ccc(Cl)cc1)c1ccc(C(F)(F)F)cc1 (centres undefined)	.	.	.	-23.3	.
COc1ccccc1NC(=O)C(C)Sc1nnc2ccccn12 (centres undefined)	6.1%	-25.8%	.	-1.9	.
Cc1ccc(-n2c(-c3ccccc3)n[nH]c2=S)c(C)c1	13.1µM*	-12.9%	-2.3	-17.5	-1.9
Cc1ccc(N/C(CSC(N)=O)=N\S(=O)(=O)c2ccc(C)cc2)cc1	.	.	-2.4	-4.1	-6.6
CCOc1ccc(N(CC(=O)NC2CCCC2)C(=O)c2ccc(C)s2)cc1	33.8%	-21.7%	-6.3	-16.1	-2.2
CCS(=O)(=O)c1ccc(-c2csc(-c3ccccc3)n2)c(Cl)c1Cl	?	?	-0.8	-32.7	1.5

Screening results (PubChem)
